# How the values were obtained:
# Test in all cases: yeast three-hybrid, YBZ-1, SC-Leu-His + 0.5 mM 3-AT, 4 days
# Conditions in all cases: tags: N-Gal4 AD-HA kept; label: inside an RPR1-promoter hybrid RNA with tandem MS2 sites; ssRNA
# [1] = target: PUM1 PUF domain R2-LIM (Homo sapiens, UniProt Q14671 828-1176, N899L;Y900I;Q903M)
# Procedure, shortened: (§1)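 The interaction score is the logarithmic change in variant frequency from input to selection. It uses log2, with a pseudocount of 1 for absent variants, and frequencies came from PCR-amplified, Illumina-sequenced repeat regions. The libraries were Pumilio-1 PUF domains randomized at the three base-contacting residues per repeat, co-expressed with matching RNA elements in strain YBZ-1 (LexA–MS2 coat fusion, HIS3 reporter). Plating lasted four days on SC-Leu (input) or SC-Leu-His + 0.5 mM 3-AT (selection).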
# [2] = target: PUM1 PUF domain R5-DRQ (Homo sapiens, UniProt Q14671 828-1176, C1007D)
# Procedure, shortened: as §1
# [3] = target: PUM1 PUF domain R5-RQC (Homo sapiens, UniProt Q14671 828-1176, C1007R;R1008Q;Q1011C)
# Procedure, shortened: as §1
# [4] = target: PUM1 PUF domain R5-KRP (Homo sapiens, UniProt Q14671 828-1176, C1007K;Q1011P)
# Procedure, shortened: as §1
# [5] = target: PUM1 PUF domain R5-CTR (Homo sapiens, UniProt Q14671 828-1176, R1008T;Q1011R)
# Procedure, shortened: as §1
# [6] = target: PUM1 PUF domain R5-RFD (Homo sapiens, UniProt Q14671 828-1176, C1007R;R1008F;Q1011D)
# Procedure, shortened: as §1
# [7] = target: PUM1 PUF domain R5-HHH (Homo sapiens, UniProt Q14671 828-1176, C1007H;R1008H;Q1011H)
# Procedure, shortened: as §1
# [8] = target: PUM1 PUF domain R5-QHV (Homo sapiens, UniProt Q14671 828-1176, C1007Q;R1008H;Q1011V)
# Procedure, shortened: as §1
# [9] = target: PUM1 PUF domain R5-DHW (Homo sapiens, UniProt Q14671 828-1176, C1007D;R1008H;Q1011W)
# Procedure, shortened: as §1
# [10] = target: PUM1 PUF domain R8-RGR (Homo sapiens, UniProt Q14671 828-1176, N1122R;Y1123G;Q1126R)
# Procedure, shortened: as §1
# [11] = target: PUM1 PUF domain R4-CRS (Homo sapiens, UniProt Q14671 828-1176, N971C;H972R;Q975S)
# Procedure, shortened: as §1
# [12] = target: PUM1 PUF domain R2-VFQ R3-THE R4-TFR (Homo sapiens, UniProt Q14671 828-1176, N899V;Y900F;C935T;R936H;Q939E;N971T;H972F;Q975R)
# Procedure, shortened: as §1
# [13] = target: PUM1 PUF domain R5-TEE (Homo sapiens, UniProt Q14671 828-1176, C1007T;R1008E;Q1011E)
# Procedure, shortened: as §1
# [14] = target: PUM1 PUF domain R1-RRI (Homo sapiens, UniProt Q14671 828-1176, S863R;Q867I)
# Procedure, shortened: as §1
# [15] = target: PUM1 PUF domain R1-IWR (Homo sapiens, UniProt Q14671 828-1176, S863I;R864W;Q867R)
# Procedure, shortened: as §1
# [16] = target: PUM1 PUF domain R8-LYF (Homo sapiens, UniProt Q14671 828-1176, N1122L;Q1126F)
# Procedure, shortened: as §1
# [17] = target: PUM1 PUF domain R8-HWP (Homo sapiens, UniProt Q14671 828-1176, N1122H;Y1123W;Q1126P)
# Procedure, shortened: as §1
# [18] = target: PUM1 PUF domain R3-IWY (Homo sapiens, UniProt Q14671 828-1176, C935I;R936W;Q939Y)
# Procedure, shortened: as §1
# [19] = target: PUM1 PUF domain R1-TLF (Homo sapiens, UniProt Q14671 828-1176, S863T;R864L;Q867F)
# Procedure, shortened: as §1
# [20] = target: PUM1 PUF domain R1-RIS (Homo sapiens, UniProt Q14671 828-1176, S863R;R864I;Q867S)
# Procedure, shortened: as §1
# Sequence of PUM1 PUF domain R5-RFD (Q14671 828-1176 C1007R/R1008F/Q1011D): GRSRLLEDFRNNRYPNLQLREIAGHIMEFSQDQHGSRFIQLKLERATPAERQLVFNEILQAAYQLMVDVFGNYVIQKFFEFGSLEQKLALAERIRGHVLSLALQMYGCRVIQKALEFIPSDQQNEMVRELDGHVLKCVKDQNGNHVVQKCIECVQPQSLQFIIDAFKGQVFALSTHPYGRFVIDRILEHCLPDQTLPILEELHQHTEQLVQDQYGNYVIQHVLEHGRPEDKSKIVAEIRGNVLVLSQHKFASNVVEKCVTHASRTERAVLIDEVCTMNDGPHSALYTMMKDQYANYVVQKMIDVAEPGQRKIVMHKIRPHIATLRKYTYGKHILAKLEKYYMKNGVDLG
# Sequence of PUM1 PUF domain R5-RQC (Q14671 828-1176 C1007R/R1008Q/Q1011C): as the sequence (Q14671 828-1176 C1007R/R1008F/Q1011D) above, with F181Q, D184C counted along it
# Sequence of PUM1 PUF domain R5-KRP (Q14671 828-1176 C1007K/Q1011P): as the sequence (Q14671 828-1176 C1007R/R1008F/Q1011D) above, with R180K, F181R, D184P counted along it
# Sequence of PUM1 PUF domain R3-IWY (Q14671 828-1176 C935I/R936W/Q939Y): as the sequence (Q14671 828-1176 C1007R/R1008F/Q1011D) above, with C108I, R109W, Q112Y, R180C, F181R, D184Q counted along it
# Sequence of PUM1 PUF domain R5-DRQ (Q14671 828-1176 C1007D): as the sequence (Q14671 828-1176 C1007R/R1008F/Q1011D) above, with R180D, F181R, D184Q counted along it
# Sequence of PUM1 PUF domain R8-RGR (Q14671 828-1176 N1122R/Y1123G/Q1126R): as the sequence (Q14671 828-1176 C1007R/R1008F/Q1011D) above, with R180C, F181R, D184Q, N295R, Y296G, Q299R counted along it
# Sequence of PUM1 PUF domain R5-CTR (Q14671 828-1176 R1008T/Q1011R): as the sequence (Q14671 828-1176 C1007R/R1008F/Q1011D) above, with R180C, F181T, D184R counted along it
# Sequence of PUM1 PUF domain R1-IWR (Q14671 828-1176 S863I/R864W/Q867R): as the sequence (Q14671 828-1176 C1007R/R1008F/Q1011D) above, with S36I, R37W, Q40R, R180C, F181R, D184Q counted along it
# Sequence of PUM1 PUF domain R2-LIM (Q14671 828-1176 N899L/Y900I/Q903M): as the sequence (Q14671 828-1176 C1007R/R1008F/Q1011D) above, with N72L, Y73I, Q76M, R180C, F181R, D184Q counted along it
# Sequence of PUM1 PUF domain R4-CRS (Q14671 828-1176 N971C/H972R/Q975S): as the sequence (Q14671 828-1176 C1007R/R1008F/Q1011D) above, with N144C, H145R, Q148S, R180C, F181R, D184Q counted along it
# Sequence of PUM1 PUF domain R1-TLF (Q14671 828-1176 S863T/R864L/Q867F): as the sequence (Q14671 828-1176 C1007R/R1008F/Q1011D) above, with S36T, R37L, Q40F, R180C, F181R, D184Q counted along it
# Sequence of PUM1 PUF domain R1-RIS (Q14671 828-1176 S863R/R864I/Q867S): as the sequence (Q14671 828-1176 C1007R/R1008F/Q1011D) above, with S36R, R37I, Q40S, R180C, F181R, D184Q counted along it
# Sequence of PUM1 PUF domain R8-HWP (Q14671 828-1176 N1122H/Y1123W/Q1126P): as the sequence (Q14671 828-1176 C1007R/R1008F/Q1011D) above, with R180C, F181R, D184Q, N295H, Y296W, Q299P counted along it
# Sequence of PUM1 PUF domain R1-RRI (Q14671 828-1176 S863R/Q867I): as the sequence (Q14671 828-1176 C1007R/R1008F/Q1011D) above, with S36R, Q40I, R180C, F181R, D184Q counted along it
# Sequence of PUM1 PUF domain R2-VFQ R3-THE R4-TFR (Q14671 828-1176 N899V/Y900F/C935T/R936H/Q939E/N971T/H972F/Q975R): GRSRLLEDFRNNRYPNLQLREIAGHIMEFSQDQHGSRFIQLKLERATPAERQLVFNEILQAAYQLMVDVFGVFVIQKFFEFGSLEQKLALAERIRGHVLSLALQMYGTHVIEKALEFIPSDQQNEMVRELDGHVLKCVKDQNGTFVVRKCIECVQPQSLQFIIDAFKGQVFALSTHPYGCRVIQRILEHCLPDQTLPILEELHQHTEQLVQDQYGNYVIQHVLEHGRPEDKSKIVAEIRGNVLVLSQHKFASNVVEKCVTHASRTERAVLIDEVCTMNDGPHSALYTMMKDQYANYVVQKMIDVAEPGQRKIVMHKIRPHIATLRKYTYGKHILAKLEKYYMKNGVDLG
# Sequence of PUM1 PUF domain R5-DHW (Q14671 828-1176 C1007D/R1008H/Q1011W): as the sequence (Q14671 828-1176 C1007R/R1008F/Q1011D) above, with R180D, F181H, D184W counted along it
# Sequence of PUM1 PUF domain R8-LYF (Q14671 828-1176 N1122L/Q1126F): as the sequence (Q14671 828-1176 C1007R/R1008F/Q1011D) above, with R180C, F181R, D184Q, N295L, Q299F counted along it
# Sequence of PUM1 PUF domain R5-TEE (Q14671 828-1176 C1007T/R1008E/Q1011E): as the sequence (Q14671 828-1176 C1007R/R1008F/Q1011D) above, with R180T, F181E, D184E counted along it
# Sequence of PUM1 PUF domain R5-HHH (Q14671 828-1176 C1007H/R1008H/Q1011H): as the sequence (Q14671 828-1176 C1007R/R1008F/Q1011D) above, with R180H, F181H, D184H counted along it
# Sequence of PUM1 PUF domain R5-QHV (Q14671 828-1176 C1007Q/R1008H/Q1011V): as the sequence (Q14671 828-1176 C1007R/R1008F/Q1011D) above, with R180Q, F181H, D184V counted along it
sequence,measurement,setting,value
GGCUAGAACUAGUGGAUCCCCCGGCGCCCGGCGGCUCGAGCCCGGGUAAGUGUAAAGAGUCUGCAUGCCGCCGGGCGCCAUGCCUGCAGGUCGACUCUAGAAAACAUG,binding signal,[1],3.94 log2 enrichment (interaction score)
GGCUAGAACUAGUGGAUCCCCCGGCGCCCGGCGGCUCGAGCCCGGGUAAGUGUCAAUAGUCUGCAUGCCGCCGGGCGCCAUGCCUGCAGGUCGACUCUAGAAAACAUG,binding signal,[2],3.34 log2 enrichment (interaction score)
same,binding signal,[3],4.74 log2 enrichment (interaction score)
same,binding signal,[4],2.24 log2 enrichment (interaction score)
same,binding signal,[5],4.38 log2 enrichment (interaction score)
same,binding signal,[6],4.17 log2 enrichment (interaction score)
GGCUAGAACUAGUGGAUCCCCCGGCGCCCGGCGGCUCGAGCCCGGGUAAGUGUUAAUAGUCUGCAUGCCGCCGGGCGCCAUGCCUGCAGGUCGACUCUAGAAAACAUG,binding signal,[7],5.29 log2 enrichment (interaction score)
same,binding signal,[8],3.88 log2 enrichment (interaction score)
same,binding signal,[3],4.83 log2 enrichment (interaction score)
same,binding signal,[9],3.46 log2 enrichment (interaction score)
same,binding signal,[6],4.39 log2 enrichment (interaction score)
GGCUAGAACUAGUGGAUCCCCCGGCGCCCGGCGGCUCGAGCCCGGGUAAGUGUAAAUAGUCUGCAUGCCGCCGGGCGCCAUGCCUGCAGGUCGACUCUAGAAAACAUG,binding signal,[10],1.23 log2 enrichment (interaction score)
same,binding signal,[3],1.84 log2 enrichment (interaction score)
same,binding signal,[11],2.69 log2 enrichment (interaction score)
same,binding signal,[5],1.1 log2 enrichment (interaction score)
same,binding signal,[6],2.18 log2 enrichment (interaction score)
GGCUAGAACUAGUGGAUCCCCCGGCGCCCGGCGGCUCGAGCCCGGGUAAGUGUACGAAGUCUGCAUGCCGCCGGGCGCCAUGCCUGCAGGUCGACUCUAGAAAACAUG,binding signal,[12],3.9 log2 enrichment (interaction score)
GGCUAGAACUAGUGGAUCCCCCGGCGCCCGGCGGCUCGAGCCCGGGUAAGUGUGAAUAGUCUGCAUGCCGCCGGGCGCCAUGCCUGCAGGUCGACUCUAGAAAACAUG,binding signal,[13],3.25 log2 enrichment (interaction score)
same,binding signal,[2],3.23 log2 enrichment (interaction score)
same,binding signal,[4],0.17 log2 enrichment (interaction score)
same,binding signal,[6],2.73 log2 enrichment (interaction score)
GGCUAGAACUAGUGGAUCCCCCGGCGCCCGGCGGCUCGAGCCCGGGUAAGUGUAAAUCGUCUGCAUGCCGCCGGGCGCCAUGCCUGCAGGUCGACUCUAGAAAACAUG,binding signal,[14],3.61 log2 enrichment (interaction score)
same,binding signal,[15],2.56 log2 enrichment (interaction score)
GGCUAGAACUAGUGGAUCCCCCGGCGCCCGGCGGCUCGAGCCCGGGUAAGCGUAAAUAGUCUGCAUGCCGCCGGGCGCCAUGCCUGCAGGUCGACUCUAGAAAACAUG,binding signal,[16],2.3 log2 enrichment (interaction score)
same,binding signal,[17],5.59 log2 enrichment (interaction score)
same,binding signal,[10],2.53 log2 enrichment (interaction score)
GGCUAGAACUAGUGGAUCCCCCGGCGCCCGGCGGCUCGAGCCCGGGUAAGUGUAAGUAGUCUGCAUGCCGCCGGGCGCCAUGCCUGCAGGUCGACUCUAGAAAACAUG,binding signal,[18],1.76 log2 enrichment (interaction score)
GGCUAGAACUAGUGGAUCCCCCGGCGCCCGGCGGCUCGAGCCCGGGUAAGUGUAAUUAGUCUGCAUGCCGCCGGGCGCCAUGCCUGCAGGUCGACUCUAGAAAACAUG,binding signal,[18],3.36 log2 enrichment (interaction score)
GGCUAGAACUAGUGGAUCCCCCGGCGCCCGGCGGCUCGAGCCCGGGUAAGUGUAAAUUGUCUGCAUGCCGCCGGGCGCCAUGCCUGCAGGUCGACUCUAGAAAACAUG,binding signal,[15],1.52 log2 enrichment (interaction score)
same,binding signal,[19],4.45 log2 enrichment (interaction score)
same,binding signal,[20],3.81 log2 enrichment (interaction score)

# Reference: publication PMC8384837, “Expanding the binding specificity for RNA recognition by a PUF domain”
